These results are taken from PMC11006913.

What all share (assay): PBM; 200 nM protein, PBS
Holding throughout (settings): dsDNA, one strand shown

Experiment [1] concerns the target HOXB9 (Homo sapiens, UniProt P17482 171-250, T197M).
In experiment [2] the target is HOXC9 (Homo sapiens, UniProt P31274 178-260, K195R).
Experiment [3] concerns the target HOXC10 (Homo sapiens, UniProt Q9NYD6 254-340).
For a further experiment, the target named is ALX4 (Homo sapiens, UniProt Q9H161 200-286, Q225E).
In experiment [4] the target is HOXB9 (Homo sapiens, UniProt P17482 171-250).
The target in experiment [5] is HOXC9 (Homo sapiens, UniProt P31274 178-260).
Experiment [6] concerns the target HOXD13 (Homo sapiens, UniProt P35453 263-343, T313R).
Experiment [7] has as its target HOXC9 (Homo sapiens, UniProt P31274 178-260, R193K).
The target in experiment [8] is HOXD13 (Homo sapiens, UniProt P35453 263-343).
Experiment [9] concerns the target HOXC10 (Homo sapiens, UniProt Q9NYD6 254-340, K271E).
Experiment [10] has as its target HOXD13 (Homo sapiens, UniProt P35453 263-343, T313A).
In experiment [11] the target is HOXB9 (Homo sapiens, UniProt P17482 171-250, R186Q).
Experiment [12] concerns the target HOXC9 (Homo sapiens, UniProt P31274 178-260, R222W).
For experiment [13], the target named is MSX2 (Homo sapiens, UniProt P35548 130-214).
The target in experiment [14] is MSX2 (Homo sapiens, UniProt P35548 130-214, F161Y).
Chain of MSX2 (Homo sapiens, UniProt P35548 130-214, F161Y) (P35548 130-214 F161Y): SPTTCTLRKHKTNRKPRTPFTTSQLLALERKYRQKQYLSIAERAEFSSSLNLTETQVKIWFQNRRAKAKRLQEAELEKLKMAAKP

Chain of HOXC10 (Homo sapiens, UniProt Q9NYD6 254-340) (Q9NYD6 254-340): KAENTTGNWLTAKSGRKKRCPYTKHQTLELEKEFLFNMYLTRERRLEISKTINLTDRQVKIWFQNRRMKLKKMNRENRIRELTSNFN
Chain of HOXD13 (Homo sapiens, UniProt P35453 263-343, T313R) (P35453 263-343 T313R): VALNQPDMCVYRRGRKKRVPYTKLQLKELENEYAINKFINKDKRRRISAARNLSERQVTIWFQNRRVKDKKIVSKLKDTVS
Chain of HOXD13 (Homo sapiens, UniProt P35453 263-343, T313A) (P35453 263-343 T313A): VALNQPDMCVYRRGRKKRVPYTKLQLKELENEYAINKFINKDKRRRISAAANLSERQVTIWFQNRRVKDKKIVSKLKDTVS
Chain of HOXC9 (Homo sapiens, UniProt P31274 178-260, R222W) (P31274 178-260 R222W): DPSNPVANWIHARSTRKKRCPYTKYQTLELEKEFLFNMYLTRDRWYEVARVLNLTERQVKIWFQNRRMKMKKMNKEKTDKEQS
Chain of HOXC9 (Homo sapiens, UniProt P31274 178-260, K195R) (P31274 178-260 K195R): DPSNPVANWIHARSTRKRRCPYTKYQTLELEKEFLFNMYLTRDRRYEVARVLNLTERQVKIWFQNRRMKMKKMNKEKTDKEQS
Chain of HOXD13 (Homo sapiens, UniProt P35453 263-343) (P35453 263-343): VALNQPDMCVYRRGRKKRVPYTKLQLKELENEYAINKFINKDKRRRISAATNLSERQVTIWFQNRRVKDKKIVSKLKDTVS
Chain of HOXC9 (Homo sapiens, UniProt P31274 178-260) (P31274 178-260): as the sequence (P31274 178-260 R222W) above, with W45R counted along it
Chain of HOXB9 (Homo sapiens, UniProt P17482 171-250, T197M) (P17482 171-250 T197M): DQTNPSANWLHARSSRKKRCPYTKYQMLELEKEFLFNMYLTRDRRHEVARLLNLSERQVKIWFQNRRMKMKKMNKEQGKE
Chain of HOXB9 (Homo sapiens, UniProt P17482 171-250, R186Q) (P17482 171-250 R186Q): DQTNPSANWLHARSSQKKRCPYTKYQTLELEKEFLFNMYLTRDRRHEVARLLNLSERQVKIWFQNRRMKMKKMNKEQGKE
Chain of HOXC10 (Homo sapiens, UniProt Q9NYD6 254-340, K271E) (Q9NYD6 254-340 K271E): as the sequence (Q9NYD6 254-340) above, with K18E counted along it
Chain of HOXC9 (Homo sapiens, UniProt P31274 178-260, R193K) (P31274 178-260 R193K): as the sequence (P31274 178-260 R222W) above, with R16K, W45R counted along it
Chain of HOXB9 (Homo sapiens, UniProt P17482 171-250) (P17482 171-250): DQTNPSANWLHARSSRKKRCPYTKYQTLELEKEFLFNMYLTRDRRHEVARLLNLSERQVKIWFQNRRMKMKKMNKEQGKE
Chain of ALX4 (Q9H161 200-286 Q225E): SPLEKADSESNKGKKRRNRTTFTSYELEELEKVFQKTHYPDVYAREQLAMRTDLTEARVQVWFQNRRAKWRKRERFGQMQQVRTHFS
Chain of MSX2 (Homo sapiens, UniProt P35548 130-214) (P35548 130-214): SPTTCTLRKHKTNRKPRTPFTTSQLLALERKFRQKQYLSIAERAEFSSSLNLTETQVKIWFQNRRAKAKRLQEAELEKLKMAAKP

With TAATAAAA, the binding signal in the experiment with HOXB9 [1] was 10.1 upbm affinity estimate (log intensity, higher = more binding, comparable within an allelic series); in the experiment with HOXC9 [2], 13.2 upbm affinity estimate (log intensity, higher = more binding, comparable within an allelic series); in the experiment with HOXC10 [3], 13 upbm affinity estimate (log intensity, higher = more binding, comparable within an allelic series); with ALX4 it was 11.8 upbm affinity estimate (log intensity, higher = more binding, comparable within an allelic series); with HOXB9 [4], 12.6 upbm affinity estimate (log intensity, higher = more binding, comparable within an allelic series); with HOXC9 [5], 13.2 upbm affinity estimate (log intensity, higher = more binding, comparable within an allelic series). Besides, the binding signal with HOXD13 [6] is 11.1 upbm affinity estimate (log intensity, higher = more binding, comparable within an allelic series); with HOXC9 [7] it was 13.1 upbm affinity estimate (log intensity, higher = more binding, comparable within an allelic series); in the experiment with HOXD13 [8], 12.1 upbm affinity estimate (log intensity, higher = more binding, comparable within an allelic series); in the experiment with HOXC10 [9], 12.5 upbm affinity estimate (log intensity, higher = more binding, comparable within an allelic series); with HOXD13 [10], 12.1 upbm affinity estimate (log intensity, higher = more binding, comparable within an allelic series); with HOXB9 [11], 12.2 upbm affinity estimate (log intensity, higher = more binding, comparable within an allelic series). Besides, the binding signal with HOXC9 [12] is 11.7 upbm affinity estimate (log intensity, higher = more binding, comparable within an allelic series).
With ATAATAAA, the binding signal was 9.88 upbm affinity estimate (log intensity, higher = more binding, comparable within an allelic series) with HOXB9 [1]; 12.7 upbm affinity estimate (log intensity, higher = more binding, comparable within an allelic series) in the experiment with HOXC9 [2]; 12.5 upbm affinity estimate (log intensity, higher = more binding, comparable within an allelic series) with HOXC10 [3]; 11.9 upbm affinity estimate (log intensity, higher = more binding, comparable within an allelic series) with HOXB9 [4]; 12.7 upbm affinity estimate (log intensity, higher = more binding, comparable within an allelic series) with HOXC9 [5]; 10.8 upbm affinity estimate (log intensity, higher = more binding, comparable within an allelic series) with HOXD13 [6]. Also, the binding signal in the experiment with HOXC9 [7] is 12.7 upbm affinity estimate (log intensity, higher = more binding, comparable within an allelic series); with HOXD13 [8], 11.8 upbm affinity estimate (log intensity, higher = more binding, comparable within an allelic series); in the experiment with HOXC10 [9] it was 11.9 upbm affinity estimate (log intensity, higher = more binding, comparable within an allelic series); with HOXD13 [10] it was 11.6 upbm affinity estimate (log intensity, higher = more binding, comparable within an allelic series); with HOXB9 [11], 11.5 upbm affinity estimate (log intensity, higher = more binding, comparable within an allelic series); with HOXC9 [12], 11.2 upbm affinity estimate (log intensity, higher = more binding, comparable within an allelic series).
Consider AATAAAAA, for which the binding signal with HOXB9 [1] is 9.88 upbm affinity estimate (log intensity, higher = more binding, comparable within an allelic series); in the experiment with HOXC9 [2], 12.5 upbm affinity estimate (log intensity, higher = more binding, comparable within an allelic series); in the experiment with HOXC10 [3], 12.4 upbm affinity estimate (log intensity, higher = more binding, comparable within an allelic series); in the experiment with ALX4, 10.9 upbm affinity estimate (log intensity, higher = more binding, comparable within an allelic series); in the experiment with HOXB9 [4] it was 11.9 upbm affinity estimate (log intensity, higher = more binding, comparable within an allelic series); with HOXC9 [5] it was 12.6 upbm affinity estimate (log intensity, higher = more binding, comparable within an allelic series). Also, the binding signal with HOXC9 [7] was 12.5 upbm affinity estimate (log intensity, higher = more binding, comparable within an allelic series); with HOXC10 [9], 11.9 upbm affinity estimate (log intensity, higher = more binding, comparable within an allelic series); with HOXB9 [11], 11.6 upbm affinity estimate (log intensity, higher = more binding, comparable within an allelic series); with HOXC9 [12], 11.2 upbm affinity estimate (log intensity, higher = more binding, comparable within an allelic series).
For GCTATAAA, the binding signal in the experiment with HOXB9 [1] is 9.72 upbm affinity estimate (log intensity, higher = more binding, comparable within an allelic series); in the experiment with HOXC9 [2] it was 12.7 upbm affinity estimate (log intensity, higher = more binding, comparable within an allelic series); in the experiment with HOXC10 [3] it was 12.2 upbm affinity estimate (log intensity, higher = more binding, comparable within an allelic series); with HOXB9 [4], 12 upbm affinity estimate (log intensity, higher = more binding, comparable within an allelic series); with HOXC9 [5] it was 12.8 upbm affinity estimate (log intensity, higher = more binding, comparable within an allelic series); with HOXD13 [6], 10.9 upbm affinity estimate (log intensity, higher = more binding, comparable within an allelic series). For the same sequence, the binding signal is 12.7 upbm affinity estimate (log intensity, higher = more binding, comparable within an allelic series) with HOXC9 [7]; 12 upbm affinity estimate (log intensity, higher = more binding, comparable within an allelic series) with HOXD13 [8]; 11.4 upbm affinity estimate (log intensity, higher = more binding, comparable within an allelic series) with HOXC10 [9]; 11.7 upbm affinity estimate (log intensity, higher = more binding, comparable within an allelic series) with HOXD13 [10]; 11.7 upbm affinity estimate (log intensity, higher = more binding, comparable within an allelic series) in the experiment with HOXB9 [11]; 11 upbm affinity estimate (log intensity, higher = more binding, comparable within an allelic series) in the experiment with HOXC9 [12].
On to ACATAAAA, for which the binding signal with HOXB9 [1] is 9.85 upbm affinity estimate (log intensity, higher = more binding, comparable within an allelic series); with HOXC9 [2] it was 12.8 upbm affinity estimate (log intensity, higher = more binding, comparable within an allelic series); in the experiment with HOXC10 [3], 12.5 upbm affinity estimate (log intensity, higher = more binding, comparable within an allelic series); with HOXB9 [4], 12.3 upbm affinity estimate (log intensity, higher = more binding, comparable within an allelic series); in the experiment with HOXC9 [5] it was 13 upbm affinity estimate (log intensity, higher = more binding, comparable within an allelic series); with HOXC9 [7] it was 12.9 upbm affinity estimate (log intensity, higher = more binding, comparable within an allelic series). The binding signal in the experiment with HOXC10 [9] is 12 upbm affinity estimate (log intensity, higher = more binding, comparable within an allelic series); with MSX2 [13] it was 11.3 upbm affinity estimate (log intensity, higher = more binding, comparable within an allelic series); with HOXB9 [11], 12 upbm affinity estimate (log intensity, higher = more binding, comparable within an allelic series); with HOXC9 [12] it was 11.3 upbm affinity estimate (log intensity, higher = more binding, comparable within an allelic series); with MSX2 [14] it was 11.1 upbm affinity estimate (log intensity, higher = more binding, comparable within an allelic series).
